# HT1080NT lethal = kills 2HG-producing HT-1080-NT fibrosarcoma cells; HT-1080-NT fibrosarcoma viability, CellTiter-Glo ATP luminescence, 48 h; Potency, µM (series often up to 46.1 µM), for inactives: at the highest dose activity, negative = less viability, most hits filed as cytotoxic; actives 1.6% (n = 360,000); AID 686970;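 also: NT is the 2HG producing partner of a matched IDH1 knockdown line; potency is read from the fitted curve at half-maximal effect; 0% = DMSO-treated cells and -100% = media-only wells without cells; nearly all actives have a fitted effect of over 55% in size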
#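 Read-out is CellTiter-Glo luminescence after 10 minutes at room temperature, following 48 hours' compound treatment of HT-1080-NT cells (750 cells/well, RPMI, 5% FBS, 37 degrees C).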
# HT1080 IDH1KD tx = toxicity to HT-1080 IDH1 knockdown cells (counter line); actives 2% (n = 360,000); HT-1080 IDH1 knockdown viability, ATP luminescence, 48 h; Potency, µM (doses to about 46.1 µM), for the others: top-dose activity, negative = toxicity, most hits filed as cytotoxic;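 also: potency is read from the fitted curve at half-maximal effect; 0% = DMSO wells and -100% = cell-free medium wells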
#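 % activity derives from luminescence (CellTiter-Glo), normalised to DMSO and no-cell wells. HT-1080-IDH1KD cells, 750/well, had 48 h compound exposure at 37 °C.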
# DT40 TDP1 CPT = DT40-hTDP1 cell growth loss with CPT. actives 12% (n = 420,000). chicken DT40 Tdp1-/-;hTDP1 cells + 20 nM CPT, ATP luminescence, 48 h. Potency, µM (top dose mostly 46.2 µM), for the others: at the top dose activity change, negative = growth inhibition, usual class: inhibitors; also: potency is read from the fitted curve at half-maximal effect; nearly all actives have a fitted effect of over 55% in size
#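 Chicken DT40 Tdp1-/- cells stably complemented with human TDP1 were seeded at 400 cells/well in medium containing 20 nM camptothecin, exposed to pin-transferred compounds, and grown at 37 °C for at least 48 hr. Viability was read as ATP luminescence.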
# TDP1 cell noCPT = qHTS for Inhibitors of human tyrosyl-DNA phosphodiesterase 1 (TDP1): qHTS in cells in absence of CPT; actives 15% (n = 420,000); DT40 Tdp1-/- hTDP1 cells, no CPT, ATP luminescence, 48 h; Potency, µM (highest dose often 46.2 µM), inactives show top-dose activity change, negative = growth inhibition, hits mostly inhibitors; AID 686978, 2013; also: potency is read from the fitted curve at half-maximal effect; nearly all actives have a fitted effect of over 55% in size
#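 No-CPT arm: Tdp1-/-;hTDP1 DT40 cells (400/well) plus compounds, incubated ≥48 hr at 37 °C. Readout CellTiter-Glo luminescence.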
# IL-1B inflam inh = blocks inflammasome-driven IL-1 beta release | THP-1 LPS/ATP IL-1B secretion, AlphaLISA, 16 h; stronger effect = lower value | activity change, % at 57.5 µM | actives 4.7% (n = 360,000) | AID 743279; in the data active = activity change below about -50%; inconclusive = mostly about -30% to -49%
#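 THP-1 cells pretreated 1 hr with compounds (up to 57.5 uM final), then stimulated with LPS (250 ng/mL final) plus ATP (1.25 mM final); secreted IL-1B measured by AlphaLISA after 16 hr, decreased signal indicating inhibition.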
# * marks the source's active call; other numbers are inactive results; ? = inconclusive; nt = no result shown. Most compounds without a hit are left out; they make up all but 19% or so of the library. Unless noted, calls follow the shape of the dose curve; as a rule, active = well fitted curve in the direction sought with a large enough effect; inconclusive = small, poorly fitted or top-dose-only effect, or another doubt; inactive = no such curve, though single readings can be large; an effect the other way counts as inactive or inconclusive. Unless noted, % is scaled to controls: 0 for no effect and ±100 for the full control effect.
SMILES,HT1080NT lethal,HT1080 IDH1KD tx,DT40 TDP1 CPT,TDP1 cell noCPT,IL-1B inflam inh
COc1ccc(/C=C(/NC(=O)c2ccccc2)c2nc3ccccc3[nH]2)cc1OC,-8%,-5%,?,?,33
CCn1c(CN2CCCCC2)nc2cc(NC(=O)COc3cc(C)ccc3C(C)C)ccc21,nt,nt,18µM*,?,nt
CCOc1cc(S(=O)(=O)n2nc(C)cc2C)ccc1Br,-5%,-12%,11%,?,0
O=C(c1ccc2c(c1)OCCO2)N1CCN(c2ncc(C(F)(F)F)cc2Cl)CC1,-6%,-10%,?,16µM*,5
CCOc1cccc2cc(S(=O)(=O)c3ccccc3F)c(=O)oc12,nt,nt,11%,1%,nt
CC1(C(=O)Nc2cccc3c2CCCC3)CCN1C(=O)Cc1ccccc1Cl (stereo not drawn),-1%,6%,?,?,-22
COC(=O)c1ccc(NC(=O)CN(c2ccc3c(c2)OCO3)S(C)(=O)=O)cc1,-1%,7%,4%,3%,-5
C=CCn1c(Cc2csc(N)n2)nnc1SCC(=O)OCC,21%,0%,3%,-5%,-2
Cc1c(C(=O)N2CC(C)OC(C)C2)sc2nc(-c3ccc(F)cc3)cn12 (stereo not drawn),19%,-4%,?,18µM*,19
COc1ccc(NC(=O)c2ccccc2OCc2c(C)noc2C)cc1OC,4%,7%,-4%,8%,-1
O=C(O)c1ccccc1O,24%,9%,6%,-5%,19
CC(C)Oc1ccc(CN2CCCC(CO)(Cc3ccc(F)cc3)C2)cc1 (stereo not drawn),?,29µM*,?,?,-72*
Cc1cc(C)c(CN2CCN(C(=O)Cn3ccc(N)nc3=O)CC2)c(C)c1,6%,-1%,-13%,-16%,36
O=C(CC1(O)C(=O)Nc2ccccc21)c1cccc(-n2cccc2)c1 (stereo not drawn),-1%,10%,-9%,5%,-7
O=C(CC1C(=O)N(c2ccccc2)C(=O)N1Cc1ccc(F)cc1)Nc1cccc(F)c1 (stereo not drawn),nt,nt,?,23µM*,nt
COC(=O)C1CCN(C(=O)Nc2ccccc2)CC1,-12%,-5%,8%,-7%,-105*
Cc1nonc1NC(=O)CSc1nc(C23CC4CC(CC(C4)C2)C3)nc2ccccc12,-3%,3%,?,?,-90*
C#CCN(C[C@@H]1[C@@H](OC(=O)NCCCCCC)[C@@H](OC(=O)NCCCCCC)Cn2c(=O)n(CCCCCC)c(=O)n21)S(=O)(=O)c1ccc(C)cc1,8%,1%,?,?,3
O=C(C1CC(=O)N(c2ccc3c(c2)OCCO3)C1)N1CCN(S(=O)(=O)c2cccc(F)c2)CC1 (stereo not drawn),1%,-5%,-12%,?,8
CCOc1ccc(/C=c2\sc3nc(-c4ccco4)nn3c2=O)cc1OCC,8%,5%,-30%,-27%,18
Nc1ccc(S(=O)(=O)Nc2nc(-c3ccccc3)cc(-c3ccccc3O)n2)cc1,-19%,?,-24%,-16%,17
CC1CSc2n(-c3cccc(C(F)(F)F)c3)cc(-c3ccccc3)[n+]21 (stereo not drawn),-1%,-1%,?,16µM*,-1
CN(C)c1ccc(C(=O)Nc2nc3c(s2)CCCC3)cc1,1%,-18%,?,?,-29
CC(C)c1ccc(C2NC(=O)NC3=C2CCc2ccccc23)cc1 (stereo not drawn),-2%,-12%,13µM*,15µM*,-6
COc1ccc(NC(=O)C2Cc3c(-c4ccccc4)ccnc3O2)cc1OC (stereo not drawn),-12%,?,?,4.6µM*,?
SMILES,HT1080NT lethal,HT1080 IDH1KD tx,DT40 TDP1 CPT,TDP1 cell noCPT,IL-1B inflam inh
Cc1cc(C)c(NC(=O)Cn2nc(-c3ccccc3)nc2-c2ccccc2)c(C)c1,4%,10%,?,?,5
CNC(=S)Nc1ccc(OC(F)(F)F)cc1,4%,6%,-2%,13%,0
Cn1c(=O)[nH]c(=O)c2c1nc(CN1CCN(c3ccccc3F)CC1)n2CCCc1ccccc1,3%,3%,?,14µM*,-18
COc1ccc(N2C(=O)C(CC(=O)Nc3ccc(F)cc3)N(CCc3ccc(OC)c(OC)c3)C2=O)cc1 (stereo not drawn),-2%,6%,-14%,-12%,-1
O=[N+]([O-])c1ccc(CNc2cccc(Cl)c2)s1,-8%,-8%,?,?,-95*
Cc1ccc(C2C(C#N)=C(N)Oc3n[nH]c(-c4cccnc4)c32)o1 (stereo not drawn),10%,-5%,-20%,-2%,6
Cc1ccn2c(=O)c(C(=O)NCCc3ccccc3)c(O)nc2c1,nt,nt,?,23µM*,nt
COc1ccc(OC)c(N(CC(=O)NCCSCc2ccco2)S(=O)(=O)c2ccc(OC)c(OC)c2)c1,-8%,-4%,13µM*,16µM*,18
CN(C)c1ccc(N/C=C/C(=O)c2ccco2)cc1,-12%,?,21µM*,?,?
CCc1c(C#N)c(SCCC(=O)Nc2ccc(C)cc2)nc2c1C(=O)CC(C)(C)C2,-8%,-2%,?,?,-17
Cc1cc(S(=O)(=O)Nc2nc(CN3CCOCC3)nc3sc4c(c23)CCC4)ccc1F,-15%,-27%,?,26µM*,29
COC(=O)C1=C(C)N(Cc2ccccc2)C(=S)N[C@H]1c1cccc(F)c1,-7%,1%,?,-16%,-6
CCOC(=O)C(=O)NC(C)CCc1ccccc1 (stereo not drawn),11%,4%,6%,13%,-4
O=[N+]([O-])c1ccc(CCNc2cccc3ccccc23)c([N+](=O)[O-])c1,0%,-22%,?,-11%,21
CCC(=O)N1CCc2cc(S(=O)(=O)NC(C(=O)NCCc3ccccc3)C(C)C)ccc21 (stereo not drawn),nt,nt,-21%,?,nt
CC[n+]1ccnc2ccccc21,nt,nt,2.2µM*,2.8µM*,nt
COc1ccnc(CSC(N)=Nc2cccc(C(F)(F)F)c2)c1,1%,-7%,12µM*,16µM*,-104*
C/C(=N\NC(=O)C(=O)Nc1cccc(Cl)c1C)c1ccncc1,12%,?,21µM*,15µM*,1
